Measured values published in PubChem BioAssay (NCI).
Values joined by “and” are separate entries in the source; they are usually repeats but may differ in a detail not shown here. Equal entries are not always repeated. The panel holds about 83,000 compounds, 20% with a hit somewhere; the sample as a whole holds those more often.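 Percent growth is the endpoint: 0 to 100 indicates growth inhibition (40 means 60% inhibition), 0 means no net growth, and negative values indicate cell death.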 Active and inactive are the calls of the source. Where a SMILES comes first, the peptide text is derived from it. The star is where a group is joined. Trt = c1ccc(C(c2ccccc2)(c2ccccc2)*)cc1; Cbz = O=C(OCc1ccccc1)*

test system: PC-3 prostate; assay: NCI-60 one-dose screen, 48 h (100 = growth as untreated, 0 = no growth, -100 = all killed); settings: 10 µM
Method: Growth inhibition of the PC-3 human tumor cell line is measured as a screen for anti-cancer activity. Cells are grown in 96 well plates and exposed to the test compound for 48 hours. Compounds are tested at a single concentration, which is 10^-5 M for most compounds. The reported endpoint is percent growth (GI% or GIPRCNT), where numbers from 0 - 100% represent growth inhibition, and numbers from -100% - 0 represent cell death. For example, a value of 40 represents 60% growth inhibition. A value of 0 means no net growth occurred over the course of the experiment. A value of -40 indicates 40% of cells at the beginning of the experiment died by the end of the experiment. A value of -100 means all cells are dead at the end of the experiment.
NCI-60 Human Tumor Cell Lines Screen was performed using the standard one-dose NCI protocol, which is described in more detail at https://dtp.cancer.gov/discovery_development/nci-60/default.htm.
Compounds with GIPRCNT values below 10 were considered active. Activity score was based on GIPRCNT using the following formula: […]
Score is 0 for GIPRCNT values of 100 or above, 50 for GIPRCNT values of 0, and 100 for GIPRCNT values of -100.

| Structure (SMILES) | growth |
| --- | --- |
| COc1ccc(-c2cscc2N)cc1 | 98.4% (inactive) |
| O=C(O)c1c(Cl)c(Cl)c(Cl)c(Cl)c1-c1c2cc(I)c(=O)c(I)c-2oc2c(I)c(O)c(I)cc12 | 116% (inactive) and 82.8% (inactive) and 34% (inactive) |
| O=C(Nc1c(Cl)cccc1Cl)Oc1cccc2cccnc12 | 41% (inactive) |

same assay, conditions: 10 µM unless noted

| Structure (SMILES) | growth |
| --- | --- |
| C=C(Cl)C(=NC(C)(C)C)Nc1ccccc1C | 77.3% (inactive) |
| CCCCCC(CCCCC)C(=O)O | 87.6% (inactive) |
| O=C(O)C1C2CC3C(OC(=O)C31)C2Br (stereo not given) | 90.4% (inactive) and 105% (inactive) |
| Nc1nc(N)c2nc(CNc3ccc(C(=O)NC(CCC(=O)O)C(=O)O)cc3)cnc2n1 (stereo not given) | 43.3% (inactive) and 26.6% (inactive) |
| COC(=O)C(CSC(c1ccccc1)(c1ccccc1)c1ccccc1)NC(=O)C(CC(N)=O)NC(=O)OCc1ccccc1 (stereo not drawn) (Cbz-Asn-Cys(Trt)-OMe; configuration not given here) | 36.9% (inactive) |
| C[N+](C)=c1ccc2nc3c(cc(NCCCNc4cc5oc6cc(=[N+](C)C)ccc-6nc5c5ccccc45)c4ccccc43)oc-2c1 | 6.83% (active) |
| O=C(Nc1ccccc1)c1cc(Cl)ccc1O | 66.5% (inactive) |
| Cn1c2c(c3ccccc31)CCN1C[C@@H]3CCCC[C@H]3C[C@@H]21 | 23% (inactive) |
| O=C(Nc1ccccc1)Oc1c(Cl)c(Cl)c(Cl)c(Cl)c1Cl | 95.6% (inactive) and 93.6% (inactive) |
| CC1OC2CC(=O)OC2C2=C1C(=O)c1c(O)cccc1C2=O (stereo not given) | -35.3% (active) |
| CCCCCCCCCCCCCCCC[N+](C)(CCO)Cc1cnc[nH]1 (stereo not given) | -37.5% (active) |
| N#Cc1ccc([N+](=O)[O-])o1 | 93.3% (inactive) |
| O=C1c2ccccc2C(=O)c2sc(Nc3ccc(Cl)cc3)nc21 | 2.24% (active) |
| Cc1cc(N)c2ccccc2[n+]1CCCCCCCCCC[n+]1c(C)cc(N)c2ccccc21 | 8% (active) and 14.1% (inactive) |
| C=CCOc1ccc(N=NC(C#N)C#N)cc1 | 70.4% (inactive) |
| N#CSCc1ccc(CSC#N)c(Cl)c1 | 81.6% (inactive) |
| CC(C)c1ccc2nc3ccc(C(=O)NCCN4CCN(c5ccccc5)CC4)cn3c(=O)c2c1 | 56.3% (inactive) |

| Structure (SMILES) | growth |
| --- | --- |
| COC(=O)Nc1nc2ccc(C(=O)c3ccccc3)cc2[nH]1 | 30.5% (inactive) and 18.6% (inactive) and 16.7% (inactive) |
| Cc1ccc(N=C=C(c2ccccc2)c2ccccc2)cc1 | 66.9% (inactive) |
| CN(C)c1ccc(C(=C2C=CC(=[N+](C)C)C=C2)c2ccc(N(C)C)cc2)cc1 (tested in a mixture with another compound) | -38% (active) |
| CC(=O)C(=Cc1ccc(C=C(C(C)=O)C(C)=O)cc1)C(C)=O | 2.43% (active) |
| S=C(N/N=C/c1ccccn1)Nc1ccccn1 | 33.4% (inactive) |
| O=C(CC1(O)C(=O)Nc2c(Cl)ccc(Cl)c21)c1ccc(Cl)cc1Cl (stereo not given) | 81% (inactive) |
| COc1ccccc1OC(=O)Oc1ccccc1OC | 102% (inactive) and 81.8% (inactive) |
| Cc1ccc(C(=Nc2ccccc2)N=P(c2ccccc2)(c2ccccc2)c2ccccc2)cc1 | -31.5% (active) |
| Nc1ncnc2c1ncn2C1OC(CO)C(O)C1O (stereo not given) | 81.4% (inactive) and 29.8% (inactive) and 98.9% (inactive) |
| CN(Cc1cnc2nc(N)nc(N)c2n1)c1ccc(C(=O)NC(CCC(=O)O)C(=O)O)cc1 (stereo not given) | 62.1% (inactive) |
| COC(=O)c1nc(=S)[nH]c(C(=O)OC)c1C(=O)c1ccc2ccccc2c1 | 93.5% (inactive) |
| Oc1c(Br)c(Br)c(O)c(Br)c1Br | 105% (inactive) |
| O=[N+]([O-])c1ccc2c(N=Nc3ccc4ccccc4c3O)c(O)cc(S(=O)(=O)O)c2c1 | 77.2% (inactive) |
| Oc1ccc(/C=N/NC(=S)Nc2ccccc2)nc1 | 23.3% (inactive) |
| CN1c2ccccc2C(C)(C)C12C=Cc1cc(O)ccc1O2 (stereo not given) | 37.8% (inactive) |
| O=C1C=CC(=O)N1C1c2ccccc2-c2ccccc21 | 94.1% (inactive) |
| Cc1c2ccccc2c(C)c2c1ccc1ccccc12 | 83% (inactive) |

same assay, conditions: 100 µM

| Structure (SMILES) | growth |
| --- | --- |
| COc1ccc(-c2cscc2N)cc1 | 41.4% (inactive) |
| O=C(O)c1c(Cl)c(Cl)c(Cl)c(Cl)c1-c1c2cc(I)c(=O)c(I)c-2oc2c(I)c(O)c(I)cc12 | -7.17% (active) |
| O=C(Nc1c(Cl)cccc1Cl)Oc1cccc2cccnc12 | 19.3% (inactive) |
